Laboratory results taken from PubChem BioAssay AID720541 (National Center for Advancing Translational Sciences (NCATS), 2013).
About 420 (32%) of roughly 1,300 compounds were called active. Inconclusive results (about 32%) are left out. The call rests on the fitted dose curve; in most records, active means well fitted inhibition curve with a large enough effect; inconclusive means small, poorly fitted or top-dose-only effect; inactive means no such curve, though single readings can be large or run the other way. The list shows a part of the results. Where a call stands in place of a potency, no number is given.

Each molecule was assayed against C-terminal-binding protein 1 (Homo sapiens) (UniProt Q13363) (assay: qHTS for Inhibitors of the Phosphatase Activity of Eya2: Carboxyl-terminal binding protein (CtBP) Counterscreen for Cherry-picked Compounds). Settings: purified protein-protein binding, AlphaScreen, 3 h; series mostly up to 46.1 µM.
Source text: The Eya protein family is an essential co-activator of the Six1 transcription factor. Six1 is a developmental gene that is abnormally re-expressed in a large percentage of breast cancers. This over-expression plays a causal role in the initiation and metastatic development of breast cancers. The Eya family of protein is also found to contain a unique HAD phosphatase domain with protein tyrosine phosphatase activity which can potentially play a role in Six1-mediated breast tumorigenesis. Recently, Eya2 is found to dephosphorylate the histone variant H2AX and direct cells towards DNA repair instead of apoptosis in the event of DNA damage.
A 1536 well format, fluorescence based qHTS assay was developed and used to target the phosphatase activity of Eya2 (AID 488837). In addition, a CtBP counterscreen was developed using the AlphaScreen technology to evaluate compound selectivity to target […]. The data herein reports the activity of the cherry-picked compounds against the CtBP AlphaScreen. Compounds that are active or have > 100 fold selectivity vs. the Eya2 activity were excluded for further characterization. Inactivity is the desired outcome for the CtBP counterscreen.
NIH Chemical Genomics Center [NCGC]
NIH Molecular Libraries Probe Centers Network [MLPCN]
Assay Submitter (PI): Rui Zhao, University of Colorado Denver
Four microliters of reagent (25 nM GST-E1A, 25 nM CtBP-6x HIS) was dispensed in a 1536 well Greiner plates. Twenty-three nanoliter of test compounds (final concentration of 2.5 nM - 46 uM) and positive control E1A peptide inhibitor (final concentration of 0.14 nM - 4.6 uM) were added to the plates using the Kalypsys pintool equipped with a 1536 pin head. The plates was then incubated at room temperature for 2 hours followed by addition of 1 uL Alpha bead donor / acceptor mix (20 ug/mL final concentration). The assay plates were incubated for additional 1 hour at room temperature and protected from light. The AlphaScreen signal was obtained using the PerkinElmer EnVision plate reader using the 680 nm excitation and 520 - 620 nm emission filters. The data was normalized to the E1A peptide inhibitor for maximum inhibition and DMSO treated wells as negative control.
Further: nearly all actives have a fitted effect of over 65% in size.
Potency means the concentration at half of the fitted maximal effect.

| Compound | Potency |
| --- | --- |
| COC(=O)C1=C(C)NC(C)=C(C(=O)OC)C1c1ccccc1[N+](=O)[O-] | 10.7 µM (active) |
| COC(=O)C1=C(c2ccc(F)cc2OCc2ccccc2)C[C@@H]2CC[C@H]1N2C(=O)NCc1ccc(N(C)C)cc1 | 10.7 µM (active) |
| Cc1c(C(=O)c2cccc3ccccc23)c2cccc3c2n1[C@H](CN1CCOCC1)CO3 | inactive |
| CCOc1ccc(N2C(=O)/C(=C/c3ccc(C)o3)C(=O)NC2=S)cc1 | inactive |
| COc1ccc(-c2cc(=NCCC(=O)O)c3cc(C)ccc3o2)cc1 | 10.7 µM (active) |
| N[C@@H](Cc1cc(I)c(O)c(I)c1)C(=O)O | 8.49 µM (active) |
| COC1C(O)C(C)OC(OC2C(Oc3cccc4c(O)c5c(=O)oc6ccc(C)c7c(=O)oc(c34)c5c67)OC(C)C(O)C2O)C1O (stereo not drawn) | inactive |
| CC(N)[C@H](O)c1ccc(O)c(O)c1 (stereo partly drawn) | inactive |
| Cc1ccc(/C=C2\C(=O)NC(=S)N(c3cccc(F)c3)C2=O)o1 | inactive |
| Cc1ccc2c(C)c3ccc4ccccc4c3c[n+]2c1 | 13.5 µM (active) |
| C=C1C(=O)O[C@@H]2C[C@@H](C)[C@@H]3C=CC(=O)[C@@]3(C)[C@@H](OC(=O)CC(=O)O[C@H]3[C@@H]4C(=C)C(=O)O[C@@H]4C[C@@H](C)[C@@H]4C=CC(=O)[C@]43C)[C@H]12 | 8.49 µM (active) |
| O=C(O)c1cc[c]([Sb](=[O])([OH])[OH])cc1[N+](=O)[O-] | inactive |
| Cc1nc2ccccc2c(=O)n1-c1ccc(Cl)cc1[N+](=O)[O-] | inactive |
| COc1cccc2c1C(=O)c1c(O)c3c(c(O)c1C2=O)C[C@@](O)(C(=O)CO)C[C@@H]3O[C@H]1C[C@H](N)[C@H](OC2CCCCO2)[C@H](C)O1 (stereo partly drawn) | 7.57 µM (active) |
| O=C(Cc1ccccc1)c1ccccn1 | 10.7 µM (active) |
| CCOC(=O)c1cc2c(cn1)[C@@H](CCO)NC2 | inactive |
| CCOc1cc2c(cc1OCC)-n1cccc1C(c1ccc(F)cc1)NC2 (stereo not drawn) | inactive |

| Compound | Potency |
| --- | --- |
| Cc1c(N=Nc2c(O)[nH]c(=O)[nH]c2=O)c(=O)n(-c2ccccc2)n1C | 2.13 µM (active) |
| C=CCN1C(=O)/C(=C/c2ccc(Br)s2)C(=O)NC1=S | inactive |
| COc1ccccc1N1CCN(CCc2c[nH]c3cc4c(cc23)OCO4)CC1 | 13.5 µM (active) |
| CCC(COC(=O)c1cc(OC)c(OC)c(OC)c1)(c1ccccc1)N(C)C (stereo not drawn) | inactive |
| CN(C)S(=O)(=O)c1ccc(C(=O)NNc2nc(-c3ccccc3)c3cc(Br)ccc3n2)cc1 | 8.49 µM (active) |
| O=C1NC(=O)N(c2ccc(Br)cc2)C(=O)/C1=C/c1ccsc1 | inactive |
| O=C1NC(=S)NC(=O)C1=Cc1ccc(Br)s1 | inactive |
| CNc1ccc2nc3ccccc3[n+](C)c2c1 | 8.49 µM (active) |
| Cc1cc(/C=C2\C(=O)NC(=O)N(c3ccc(Br)cc3)C2=O)c(C)n1-c1cc(C(=O)O)cc(C(=O)O)c1 | inactive |
| O=C1NC(=O)N(c2ccc(Cl)cc2)C(=O)/C1=C\c1ccc(Sc2nc3ccccc3[nH]2)o1 | inactive |
| COC(=O)C1=C(c2cccc(OCc3ccccc3)c2)C[C@@H]2CC[C@H]1N2C(=O)NCCCc1ccccc1 | inactive |
| C[C@H]1CCC[C@H](O)CCCCCc2cc(O)cc(O)c2C(=O)O1 | inactive |
| CN(C)c1ccc(C=C2C=CC=C2)cc1 | inactive |
| O=C(O)CCCOc1ccc(Cl)cc1Cl | inactive |
| CN(C)c1ccc(N=Nc2ccccc2)cc1 | 4.78 µM (active) |
| CCOC(=O)CCCc1cc[c]([Sb](=[O])([OH])[OH])cc1 | inactive |
